According to PubChem BioAssay (NCI):
About 83,000 compounds went through this panel and 20% of them were active in at least one assay; those are over-represented in the sample as a whole.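 Each cell line was grown in a 96-well plate and treated with one concentration of compound for 48 hours. Values below 10 were considered active.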 Values without a mark were called inactive. Active and inactive are the calls of the source.

Key:
Assay in all cases: NCI-60 one-dose screen, 48 h (100 = growth as untreated, 0 = no growth, -100 = all killed)
Settings in all cases: 10 µM unless noted
SR leukemia = system: SR leukemia
RPMI-8226 leukemia = system: RPMI-8226 leukemia
OVCAR-8 ovarian = system: OVCAR-8 ovarian
OVCAR-5 ovarian = system: OVCAR-5 ovarian
OVCAR-4 ovarian = system: OVCAR-4 ovarian
SK-OV-3 ovarian = system: SK-OV-3 ovarian
IGROV1 ovarian = system: IGROV1 ovarian
OVCAR-3 ovarian = system: OVCAR-3 ovarian
HS 578T breast = system: HS 578T breast
NCI/ADR-RES ovarian = system: NCI/ADR-RES ovarian
T-47D breast = system: T-47D breast
BT-549 breast = system: BT-549 breast
MDA-MB-435 melanoma = system: MDA-MB-435 melanoma
MCF7 breast = system: MCF7 breast
HCC-2998 colon = system: HCC-2998 colon
KM12 colon = system: KM12 colon
SW-620 colon = system: SW-620 colon
HCT-116 colon = system: HCT-116 colon

SMILES	growth (SR leukemia)	growth (RPMI-8226 leukemia)	growth (OVCAR-8 ovarian)	growth (OVCAR-5 ovarian)	growth (OVCAR-4 ovarian)	growth (SK-OV-3 ovarian)	growth (IGROV1 ovarian)	growth (OVCAR-3 ovarian)	growth (HS 578T breast)	growth (NCI/ADR-RES ovarian)	growth (T-47D breast)	growth (BT-549 breast)	growth (MDA-MB-435 melanoma)	growth (MCF7 breast)	growth (HCC-2998 colon)	growth (KM12 colon)	growth (SW-620 colon) [%]	growth (HCT-116 colon)
COc1ccccc1-c1nc2ccc3[nH]ncc3c2c2c1CCCC2	29.1%	68.6%	81.2%	103%	85.6%	80.5%	58.9%	114%	44.8%	80.6%	74.2%	77.1%	64.4%	68.7%	113%	31%	–	–
O=C(Nc1ncc(Cc2ccccc2)s1)c1cc(-c2ccccc2)nc2ccccc12	105%	95.7%	98.4%	98.6%	108%	96.7%	87.3%	104%	92.6%	87.8%	91.7%	99.3%	104%	91.1%	–	105%	96.2	–
CCOC(=O)c1c2c(n3ccc(NC(=O)CCN4CCCC4)cc13)C(=O)c1ncccc1C2=O	-20.2% (active)	-31.8% (active)	-33.3% (active)	-67.4% (active)	-68.1% (active)	74.4%	-71.1% (active)	-85.9% (active)	-43.9% (active)	27.3%	-43.9% (active)	-73.8% (active)	-68.5% (active)	-66.6% (active)	-83.5% (active)	-89.4% (active)	–	-82.8% (active)
COc1cc(OCc2cccc(-c3ccccc3)c2C)cc(OC)c1CN1CCCCC1C(=O)NCCOCCOCCN (stereo unspecified)	-26% (active)	13.4%	82.8%	101%	53.3%	104%	70%	85%	84.5%	103%	71.2%	84.7%	-72.8% (active)	51.3%	88%	78.9%	–	22.8%
O=C1c2c(c3c4cccnc4[nH]c3c3ccc4ccccc4c23)C(=O)N1O	17.8%	16%	46%	110%	53.8%	75.5%	38%	14.4%	70.9%	94.3%	40.7%	45%	47.9%	20.8%	77.2%	50.2%	–	26.5%
Cc1ccc(-c2nn(CC(=O)N3CCOCC3)c(N)c2C#N)cc1	99%	108%	99.8%	105%	91.8%	109%	106%	113%	93.1%	108%	105%	98.7%	99.2%	92.5%	–	108%	–	101%
C[C@@H]1N=C(c2ccc(Cl)cc2Cl)Nc2nc3ccccn3c2C1=O	33%	75.2%	68.1%	91.2%	89.5%	50.1%	41.9%	2.44% (active)	52%	44.5%	64.3%	55.6%	-16.6% (active)	16.8%	75.4%	23.8%	25.2	–
CC1(C)CCC[C@]23C(=O)O[C@](O)(C(=O)C4=C[C@@](C)(/C=C/CCCc5ccc6ccc7cccc8ccc5c6c78)CC[C@@]42O)[C@@H]13	9% (active)	-21.4% (active)	-34.2% (active)	-75.7% (active)	-92.3% (active)	-66.2% (active)	-83% (active)	-82% (active)	-7.13% (active)	-18.7% (active)	-60.5% (active)	-71.9% (active)	-92.4% (active)	-57.4% (active)	-86% (active)	-83.3% (active)	–	-91.8% (active)
CCN(CC)CCN1C(=O)c2c(c(C)c3c(oc4cc(OC)ccc43)c2C)C1=O	29.3%	88.1%	90.6%	94.2%	73.8%	115%	42.2%	112%	118%	86.2%	104%	98.2%	95.6%	-8.69% (active)	103%	102%	–	94.1%
C#CCOc1cccc(Nc2c(Cl)c(CCl)nc3ccc(Oc4ccccc4)cc23)c1	10.4%	24.5%	24.8%	82.7%	75%	109%	43.2%	31.6%	74.9%	60.2%	82.1%	15.8%	15.6%	12.9%	104%	69.7%	20.6	–
Oc1cccc(-c2nc(-c3n[nH]c(=S)n3-c3ccccc3)cc3c2[nH]c2ccccc23)c1	19.2%	17.8%	24.7%	73.1%	56.8%	37.3%	24%	3.83% (active)	35.1%	91.6%	47.7%	-15.9% (active)	3.44% (active)	17.8%	-15.2% (active)	13%	–	10.6%
COc1ccc(/C=C/C(=O)c2ccc(-n3cc(CN4CCN(c5cc6c(cc5F)c(=O)c(C(=O)O)cn6C5CC5)CC4)nn3)cc2)cc1	-2.25% (active)	-24.4% (active)	67.4%	92.1%	88%	76.9%	26.6%	39.3%	52.8%	90.7%	78.6%	65.8%	22.2%	13.2%	44%	42.6%	–	-31.3% (active)
CN1CCN(c2ccc(Nc3ncc4[nH]c(=O)n(Cc5ccccc5N)c4n3)cc2)CC1	91%	105%	98.4%	79.1%	93.6%	81.3%	77.6%	102%	69.8%	102%	75.3%	97.8%	104%	87.8%	96.4%	101%	–	91.5%
CN1/C(=C/C=C/c2n(Cc3ccc4ccccc4c3)c(Cl)c(Cl)[n+]2Cc2ccc3ccccc3c2)Oc2ccccc21	95.3%	-53.1% (active)	-86.1% (active)	-83.1% (active)	-70.7% (active)	-57.2% (active)	-80.4% (active)	-83.8% (active)	-44.4% (active)	33.4%	-50.2% (active)	-84.8% (active)	-81.8% (active)	-72.8% (active)	-87.6% (active)	-80.9% (active)	–	-82.2% (active)
O=C1N/C(=N/N=C(c2ccccc2)c2ccccc2)S/C1=C\c1ccc(Br)cc1	83.3%	95.6%	95.6%	102%	96.8%	97.2%	91.9%	102%	95%	103%	84.7%	97%	103%	99.6%	99.5%	92.9%	90.7	–
COc1ccc(Nc2nccc(Nc3ccc4[nH]ncc4c3)n2)cc1	4.38% (active)	2.72% (active)	9.36% (active)	52.1%	33.3%	52.1%	50.6%	48.9%	46.7%	17.7%	-3.74% (active)	44.2%	34.9%	13.3%	63.4%	10%	–	19.3%
CC(=O)[C@H]1CC[C@]2(C)[C@@H]1CC[C@@H]1[C@@]3(C)C/C(=C/c4cccnc4)C(=O)C(C)(C)[C@@H]3CC[C@]12C	40.9%	8.88% (active)	27.1%	132%	43.6%	87.2%	93.4%	47.4%	94.2%	67.2%	13.6%	50.6%	75.1%	34.8%	99.9%	49.1%	–	–
COC(=O)c1sc(-c2ccc(C)cc2)cc1O	81.9%	103%	117%	112%	91.5%	114%	100%	99.6%	101%	99.8%	102%	107%	91.9%	96.4%	94.7%	95.8%	–	–
